The supplement of paper PMC3334620
Over roughly 33,000 sequences, “E-score (-0.5 to 0.5)” has its median near -0.0059; the highest 2% begin near 0.26. The entries come from a sample that favours the highest values as a whole.

Target: T1, Cin5 (UniProt P40917)
T1 sequence: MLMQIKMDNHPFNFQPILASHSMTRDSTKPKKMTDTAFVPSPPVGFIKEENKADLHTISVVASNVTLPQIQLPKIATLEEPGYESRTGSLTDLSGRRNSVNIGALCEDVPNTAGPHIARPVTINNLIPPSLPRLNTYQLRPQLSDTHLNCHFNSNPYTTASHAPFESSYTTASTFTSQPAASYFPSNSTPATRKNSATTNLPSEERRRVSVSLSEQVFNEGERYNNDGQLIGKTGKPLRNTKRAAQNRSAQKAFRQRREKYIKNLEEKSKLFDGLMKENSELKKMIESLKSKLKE
Test: PBM E-score (8-mer binding enrichment) (E-score (-0.5 to 0.5)); higher = stronger / more preferred TF binding
Details: protein concentration: 100 nM; construct: GST-full length
Method: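 Universal 'all 10-mer' protein binding microarrays (Agilent AMADID 015681) probed with GST-tagged S. cerevisiae TFs (full-length or DBD) made by in vitro transcription/translation (PURExpress), about 100-200 nM. Bound TF was detected with fluorescent anti-GST. Each ungapped 8-mer (which stands for itself and its reverse complement) is scored by the PBM enrichment score (E-score), a modified Wilcoxon-Mann-Whitney statistic from -0.5 to +0.5, computed with the Universal PBM Analysis Suite. Scale: above 0.35 generally sequence-specific binding.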

Row | Sequence | PBM E-score
1 | ATAATCAC | 0.233
2 | ATTAATAG | 0.272
3 | CATAAAGA | 0.104
4 | ATTATAAA | 0.195
5 | AATAATGT | 0.273
6 | ATACATAC | 0.0724
7 | AAAGATAC | 0.186
8 | GACTCGTA | -0.2
9 | CTGACTAA | 0.36
10 | CATTATCG | 0.0028
11 | ATGCCCTA | -0.0594
12 | TACGTATA | 0.167
13 | GGTGGGAC | -0.313
14 | TTCCGGAA | 0.248
15 | ACTCTGGG | -0.0166
16 | ACACTCAC | 0.066
17 | AGTAAGCG | 0.354
18 | CGGAACAC | 0.177
19 | CATATTTC | 0.0909
20 | CTTACACA | 0.259
21 | CTAATATA | 0.0911
22 | TGAGGCCA | 0.0508
23 | ATTGCTTG | 0.177
24 | ATTTGTAG | 0.136
25 | ATTTTACC | 0.237

Row | Sequence | PBM E-score
26 | ATATTGAT | 0.249
27 | CACTATAA | -0.0724
28 | AATAAGCG | 0.109
29 | CACTCGGG | -0.117
30 | GGTTACAA | 0.0628
31 | GTAGATAA | 0.28
32 | CCCTATGC | 0.0135
33 | AAGAGAAA | -0.0461
34 | GAATCCAA | 0.0873
35 | AACATGTC | 0.0503
36 | CAAAAAGG | -0.138
37 | ACGAGTCA | -0.257
38 | ATCCAACA | 0.0603
39 | ATTAGGTC | 0.271
40 | GCACTTTA | -0.0367
41 | ACGATTAT | 0.274
42 | GAGTAATA | 0.26
43 | CTTCAGTA | 0.0297
44 | GAAAGAAC | -0.0462
45 | CTTAGTGA | 0.0718
46 | CATTTCGC | 0.111
47 | AATCGATA | 0.247
48 | GAATAAAA | 0.0288
49 | GCTACGGA | -0.165
50 | AACCCTGC | -0.0766

Row | Sequence | PBM E-score
51 | ATACTCCA | 0.122
52 | ATTATACA | 0.123
53 | CTGATGAA | 0.0259
54 | GGAACCAC | -0.0344
55 | AGTAGATC | -0.0135
56 | CAATAAGG | -0.0974
57 | ATATGAAC | 0.132
58 | ACGTGGAA | -0.00812
59 | GTACTCGA | 0.0237
60 | GTTCAAAA | -0.105
61 | ACCTATAT | 0.269
62 | ATTTTCCG | 0.329
63 | CCTAATAC | 0.113
64 | ATAAGCAT | 0.118
65 | GGAAGCGA | 0.0828
66 | AAGCAACA | 0.162
67 | AGCGATTA | 0.127
68 | AAGACCAC | -0.205
69 | CAAGACGA | -0.0306
70 | ATAAAAAT | 0.0935
71 | ATATTCCA | 0.274
72 | CGGGTGTA | 0.0316
73 | CTAACGAA | -0.0791
74 | TAACGTAA | 0.415
75 | CGTGTAAA | -0.142

Row | Sequence | PBM E-score
76 | TAATCGCA | 0.294
77 | CACGTAAG | 0.288
78 | GTATTCGA | -0.0476
79 | GACTCTCC | -0.189
80 | GAATCAAA | 0.142
81 | CCGGGTCG | -0.131
82 | CGTATTTA | 0.308
83 | CTACAATA | 0.137
84 | GATCCCTA | -0.0517
85 | TCACCGGA | 0.0333
86 | ATATATTA | 0.272
87 | CTATTTTC | 0.0963
88 | TGACATCA | 0.356
89 | CTCGAGAA | -0.0673
90 | CCGGCTTC | 0.0218
91 | CCTACCAC | -0.224
92 | CACCCAGG | -0.237
93 | AATAATGG | 0.226
94 | GCTTACGA | 0.414
95 | ATGGAATA | 0.322
96 | ACGGAAAT | 0.305
97 | GGGATTAC | 0.264
98 | GACGTCAC | 0.00326
99 | AAAATGGA | 0.29
100 | CCGGGGCG | -0.146

Row | Sequence | PBM E-score
101 | AAAAGGGA | -0.1
102 | ACCAAACG | -0.038
103 | GCTATTAA | 0.0303
104 | CATGGCTA | 0.037
105 | CCTGGGAG | -0.176
106 | AATTATCA | 0.251
107 | TCGGCAGA | -0.0269
108 | CCCGATAG | -0.0593
109 | TAATGGAA | 0.281
110 | TTAATTAA | 0.183
111 | CCCGTAAC | -0.0624
112 | CGTAGGTA | -0.0204
113 | CTATTACA | 0.181
114 | CTCAGCGC | 0.0746
115 | CCCGGAGG | -0.377
116 | AGTATTCC | 0.225
117 | TAAATATA | 0.261
118 | CAAATGAA | -0.0217
119 | GTGTAAGA | 0.0309
120 | ACTTACGA | 0.207
121 | CCGCGTGC | -0.0723
122 | CTTATATA | 0.348
123 | GGTTGCTA | -0.0578
124 | ATAGATTA | 0.302
125 | AGGAGCCG | -0.317

Row | Sequence | PBM E-score
126 | AGGCTAAT | 0.0863
127 | ACAATCAG | 0.134
128 | AACTGGGA | -0.0428
129 | CATATATG | 0.114
130 | ACCAGATC | -0.0659
131 | GATTTCGA | 0.11
132 | AAGACTCG | -0.0863
133 | CTACTAAA | -0.0525
134 | ATGCTTCA | 0.0559
135 | GTGGAAAA | 0.0919
136 | AATAATGC | 0.145
137 | CCGATTAA | 0.117
138 | AATCATCC | 0.227
139 | GTAATTAC | 0.175
140 | CTTAACAC | 0.152
141 | ATAATATA | 0.345
142 | AATAATCG | 0.247
143 | ATCCCGCA | 0.135
144 | ATTACGTC | 0.371
145 | TACTCCTA | 0.066
146 | GCCTAAGC | -0.181
147 | AAACGTAA | 0.234
148 | ACAGCGAA | -0.00314
149 | ATCATATA | 0.269
150 | GATAAATA | 0.245

Row | Sequence | PBM E-score
151 | ATATAACA | 0.284
152 | ATAAGCAA | 0.349
153 | ATACTACC | -0.0132
154 | GAACGTCA | -0.161
155 | ATATCATA | 0.288
156 | TCTTCCCA | -0.177
157 | CGTATTAC | 0.214
158 | AGATGTAA | 0.169
159 | GCACTGCA | -0.0484
160 | ATGCCCCA | -0.0481
161 | CTTTGTTC | 0.0999
162 | ACCTAAGC | 0.327
163 | CGATTACA | 0.177
164 | AATCTCCG | 0.0667
165 | CGGGTAGC | -0.214
166 | AGATTACC | 0.14
167 | ATGCATTA | 0.341
168 | GGCCATAA | 0.0497
169 | CTATATAC | 0.313
170 | GATTATCC | 0.0776
171 | AATTACAG | 0.107
172 | AAACATGC | 0.0556
